The values below come from PMC7862700, “An all-to-all approach to the identification of sequence-specific readers for epigenetic DNA modifications on cytosine”.

Assay in all cases: DAPPL (digital affinity profiling via proximity ligation, sequencing); 10 mM Tris-HCl pH 7.5, 50 mM NaCl, 1 mM DTT, 4% glycerol, room temperature, 30 min; GST-TFs on glutathione beads, 16-mer random dsDNA library, 0.1% formaldehyde crosslink after washing; high values mean tight binding
The target of one assay is T1, FEV (Homo sapiens, UniProt Q99581 1-238).
T1 sequence: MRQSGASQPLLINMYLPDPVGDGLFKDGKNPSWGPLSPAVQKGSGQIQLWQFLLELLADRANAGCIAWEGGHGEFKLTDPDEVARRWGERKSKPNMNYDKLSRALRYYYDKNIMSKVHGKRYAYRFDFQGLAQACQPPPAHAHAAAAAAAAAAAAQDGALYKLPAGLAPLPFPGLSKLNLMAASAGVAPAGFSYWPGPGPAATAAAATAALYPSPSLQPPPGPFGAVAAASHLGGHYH
The following applies: protein: recombinant; tags: N-terminal GST; dsDNA, one strand shown. The method, boiled down: (§1)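 Binding signal is each hexamer's read frequency for a factor divided by its frequency in the tag-only sample. The factors were GST-fused human transcription factors from yeast, captured on glutathione beads, DNA-barcoded and pooled with that sample. Pools were incubated with 200 nmole of a random double-stranded 16-mer DNA library in Tris/NaCl/DTT/glycerol buffer at room temperature for 30 min, then washed, crosslinked with 0.1% formaldehyde, proximity-ligated with BsaI/T4 ligase (1 h, 37 °C), PCR-amplified and sequenced on an Illumina NextSeq500.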

Another assay concerns the target ETV5 (Homo sapiens, UniProt P41161 1-510). To be noted: protein: recombinant; tags: N-terminal GST; dsDNA, one strand shown. The method, boiled down: as §1
A further assay deals with HSF1 (Homo sapiens, UniProt Q00613 1-529). The following applies: protein: recombinant; tags: N-terminal GST; chain copies: 3; dsDNA, one strand shown. The method, boiled down:
as §1

Another assay concerns the target T2, SPIC (Homo sapiens, UniProt Q8N5J4 1-248).
T2 sequence: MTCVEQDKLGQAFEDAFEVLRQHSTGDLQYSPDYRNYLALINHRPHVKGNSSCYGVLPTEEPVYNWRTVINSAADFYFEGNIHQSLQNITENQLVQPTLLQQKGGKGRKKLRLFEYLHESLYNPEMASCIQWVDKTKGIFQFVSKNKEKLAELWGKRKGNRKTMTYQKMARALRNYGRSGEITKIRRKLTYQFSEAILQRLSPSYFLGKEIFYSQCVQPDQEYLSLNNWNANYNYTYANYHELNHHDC
To be noted: protein: recombinant; tags: N-terminal GST; dsDNA, one strand shown. The method, boiled down: as §1

The target in the next assay is ELF4 (Homo sapiens, UniProt Q99607 1-663). To be noted: protein: recombinant; tags: N-terminal GST; dsDNA, one strand shown. The method, boiled down: as §1
ELF4, sequence (Q99607 whole entry): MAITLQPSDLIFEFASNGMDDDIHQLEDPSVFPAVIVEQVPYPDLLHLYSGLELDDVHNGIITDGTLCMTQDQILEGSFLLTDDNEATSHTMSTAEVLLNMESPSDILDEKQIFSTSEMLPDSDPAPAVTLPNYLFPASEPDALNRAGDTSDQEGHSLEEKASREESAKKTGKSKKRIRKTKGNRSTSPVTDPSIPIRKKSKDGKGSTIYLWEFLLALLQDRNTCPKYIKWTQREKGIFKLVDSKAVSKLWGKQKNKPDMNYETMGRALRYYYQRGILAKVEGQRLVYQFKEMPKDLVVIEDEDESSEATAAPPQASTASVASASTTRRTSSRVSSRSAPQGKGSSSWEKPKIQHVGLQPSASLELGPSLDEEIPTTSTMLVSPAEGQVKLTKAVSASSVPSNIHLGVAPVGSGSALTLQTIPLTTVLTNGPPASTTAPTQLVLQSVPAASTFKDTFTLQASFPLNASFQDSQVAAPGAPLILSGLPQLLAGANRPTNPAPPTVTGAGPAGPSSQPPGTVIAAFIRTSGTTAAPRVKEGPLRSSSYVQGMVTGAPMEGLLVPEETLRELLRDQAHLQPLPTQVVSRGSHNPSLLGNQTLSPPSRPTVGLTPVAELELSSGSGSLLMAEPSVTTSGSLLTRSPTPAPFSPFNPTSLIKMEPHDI
A further assay addresses T3, ELK4 (Homo sapiens, UniProt P28324-2 1-405).
T3 sequence: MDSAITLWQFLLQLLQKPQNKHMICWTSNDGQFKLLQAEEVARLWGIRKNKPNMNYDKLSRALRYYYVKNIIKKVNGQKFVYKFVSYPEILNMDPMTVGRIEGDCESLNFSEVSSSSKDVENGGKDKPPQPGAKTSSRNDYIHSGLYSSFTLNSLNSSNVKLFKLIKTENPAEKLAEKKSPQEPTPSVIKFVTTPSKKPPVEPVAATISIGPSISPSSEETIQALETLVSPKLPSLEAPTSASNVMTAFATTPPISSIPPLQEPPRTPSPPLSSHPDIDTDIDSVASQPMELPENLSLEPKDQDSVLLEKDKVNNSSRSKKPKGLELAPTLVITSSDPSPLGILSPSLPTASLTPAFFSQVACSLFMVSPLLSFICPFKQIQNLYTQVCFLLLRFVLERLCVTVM
The following applies: protein: recombinant; tags: N-terminal GST; dsDNA, one strand shown. The method, boiled down:
as §1

For the next assay, the target named is T4, ETV2 (Homo sapiens, UniProt O00321 1-342).
T4 sequence: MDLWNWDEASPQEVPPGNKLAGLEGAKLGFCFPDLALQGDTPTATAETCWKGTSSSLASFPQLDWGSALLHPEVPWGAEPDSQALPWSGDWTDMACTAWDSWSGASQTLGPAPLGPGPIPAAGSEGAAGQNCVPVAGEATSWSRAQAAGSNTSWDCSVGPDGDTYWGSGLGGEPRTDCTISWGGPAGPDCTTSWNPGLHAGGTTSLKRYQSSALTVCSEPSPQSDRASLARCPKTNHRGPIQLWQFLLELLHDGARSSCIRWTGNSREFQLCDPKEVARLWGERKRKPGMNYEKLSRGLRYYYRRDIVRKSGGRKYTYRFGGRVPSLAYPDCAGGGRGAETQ
To be noted: protein: recombinant; tags: N-terminal GST; dsDNA, one strand shown. The method, boiled down:
as §1

For the next assay, the target named is T5, ELF3 (Homo sapiens, UniProt P78545 1-371).
T5 sequence: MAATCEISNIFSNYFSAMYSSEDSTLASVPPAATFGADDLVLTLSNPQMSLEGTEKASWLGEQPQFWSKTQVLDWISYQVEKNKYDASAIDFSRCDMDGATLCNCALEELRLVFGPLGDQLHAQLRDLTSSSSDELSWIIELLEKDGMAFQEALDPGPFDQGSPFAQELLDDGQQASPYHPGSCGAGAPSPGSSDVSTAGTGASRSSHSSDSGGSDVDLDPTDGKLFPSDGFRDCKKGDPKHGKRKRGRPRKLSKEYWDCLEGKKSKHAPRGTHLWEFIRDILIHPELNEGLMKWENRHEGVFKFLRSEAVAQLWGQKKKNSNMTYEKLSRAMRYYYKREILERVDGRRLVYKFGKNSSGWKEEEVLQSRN
To be noted: protein: recombinant; tags: N-terminal GST; dsDNA, one strand shown. The method, boiled down: as §1

Another assay deals with CRX (Homo sapiens, UniProt O43186 1-299). To be noted: protein: recombinant; tags: N-terminal GST; dsDNA, one strand shown. The method, boiled down:
as §1

The target of a further assay is ETV1 (Homo sapiens, UniProt P50549 1-477). To be noted: protein: recombinant; tags: N-terminal GST; dsDNA, one strand shown. The method, boiled down: as §1
ETV1, sequence (P50549 whole entry): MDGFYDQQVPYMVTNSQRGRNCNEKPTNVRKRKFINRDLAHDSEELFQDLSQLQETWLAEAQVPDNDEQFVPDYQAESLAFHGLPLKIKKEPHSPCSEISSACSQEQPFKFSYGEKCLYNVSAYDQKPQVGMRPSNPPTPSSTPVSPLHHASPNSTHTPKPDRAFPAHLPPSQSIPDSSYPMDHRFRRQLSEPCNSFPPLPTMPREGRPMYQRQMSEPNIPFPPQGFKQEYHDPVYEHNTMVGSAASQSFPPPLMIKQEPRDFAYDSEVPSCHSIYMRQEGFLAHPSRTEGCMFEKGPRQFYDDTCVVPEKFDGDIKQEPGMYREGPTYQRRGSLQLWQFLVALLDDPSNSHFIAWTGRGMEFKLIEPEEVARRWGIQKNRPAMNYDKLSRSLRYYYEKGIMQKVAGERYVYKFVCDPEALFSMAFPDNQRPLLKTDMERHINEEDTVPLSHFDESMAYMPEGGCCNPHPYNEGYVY
The next assay deals with T6, ERF (Homo sapiens, UniProt P50548 1-548).
T6 sequence: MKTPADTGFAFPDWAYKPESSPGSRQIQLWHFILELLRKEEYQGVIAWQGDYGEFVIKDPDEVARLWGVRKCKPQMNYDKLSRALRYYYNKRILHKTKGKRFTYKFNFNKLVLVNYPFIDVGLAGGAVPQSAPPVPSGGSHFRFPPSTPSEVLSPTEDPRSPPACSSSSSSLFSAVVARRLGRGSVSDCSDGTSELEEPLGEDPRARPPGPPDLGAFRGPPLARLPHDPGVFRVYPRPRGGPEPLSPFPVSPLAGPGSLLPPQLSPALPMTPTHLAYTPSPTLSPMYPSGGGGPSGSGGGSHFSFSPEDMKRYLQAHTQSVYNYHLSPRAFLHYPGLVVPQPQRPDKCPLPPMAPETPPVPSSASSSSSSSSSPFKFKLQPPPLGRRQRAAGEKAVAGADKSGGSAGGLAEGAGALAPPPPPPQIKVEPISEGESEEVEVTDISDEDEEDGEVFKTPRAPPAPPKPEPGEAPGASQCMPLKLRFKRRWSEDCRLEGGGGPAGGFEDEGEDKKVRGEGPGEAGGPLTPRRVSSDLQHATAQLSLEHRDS
The following applies: protein: recombinant; tags: N-terminal GST; dsDNA, one strand shown. The method, boiled down:
as §1

A further assay addresses T7, ETV3L (Homo sapiens, UniProt Q6ZN32 1-361).
T7 sequence: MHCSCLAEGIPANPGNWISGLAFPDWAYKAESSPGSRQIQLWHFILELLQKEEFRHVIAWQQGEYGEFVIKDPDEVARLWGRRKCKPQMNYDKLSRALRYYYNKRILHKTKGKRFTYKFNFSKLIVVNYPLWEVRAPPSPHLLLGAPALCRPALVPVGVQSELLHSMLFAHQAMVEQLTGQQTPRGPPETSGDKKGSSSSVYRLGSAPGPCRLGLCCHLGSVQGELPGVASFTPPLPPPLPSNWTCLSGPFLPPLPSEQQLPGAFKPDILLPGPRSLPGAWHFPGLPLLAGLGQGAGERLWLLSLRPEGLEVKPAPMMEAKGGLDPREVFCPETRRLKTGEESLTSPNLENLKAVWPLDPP
To be noted: protein: recombinant; tags: N-terminal GST; dsDNA, one strand shown. The method, boiled down:
as §1

For the next assay, the target named is T8, ETS2 (Homo sapiens, UniProt P15036 1-469).
T8 sequence: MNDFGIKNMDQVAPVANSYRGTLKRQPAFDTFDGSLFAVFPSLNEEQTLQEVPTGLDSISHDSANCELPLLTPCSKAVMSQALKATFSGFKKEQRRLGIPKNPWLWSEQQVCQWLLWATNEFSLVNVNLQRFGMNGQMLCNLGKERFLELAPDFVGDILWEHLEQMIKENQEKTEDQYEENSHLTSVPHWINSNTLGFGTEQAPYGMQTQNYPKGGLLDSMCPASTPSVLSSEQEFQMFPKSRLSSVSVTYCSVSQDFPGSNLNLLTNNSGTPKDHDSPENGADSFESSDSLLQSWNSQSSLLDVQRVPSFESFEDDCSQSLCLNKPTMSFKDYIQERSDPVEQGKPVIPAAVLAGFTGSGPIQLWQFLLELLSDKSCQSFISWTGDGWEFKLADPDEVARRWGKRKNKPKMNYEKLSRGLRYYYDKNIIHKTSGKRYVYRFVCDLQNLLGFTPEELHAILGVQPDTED
The following applies: protein: recombinant; tags: N-terminal GST; dsDNA, one strand shown. The method, boiled down: as §1

Another assay deals with T9, SPDEF (Homo sapiens, UniProt O95238 1-335).
T9 sequence: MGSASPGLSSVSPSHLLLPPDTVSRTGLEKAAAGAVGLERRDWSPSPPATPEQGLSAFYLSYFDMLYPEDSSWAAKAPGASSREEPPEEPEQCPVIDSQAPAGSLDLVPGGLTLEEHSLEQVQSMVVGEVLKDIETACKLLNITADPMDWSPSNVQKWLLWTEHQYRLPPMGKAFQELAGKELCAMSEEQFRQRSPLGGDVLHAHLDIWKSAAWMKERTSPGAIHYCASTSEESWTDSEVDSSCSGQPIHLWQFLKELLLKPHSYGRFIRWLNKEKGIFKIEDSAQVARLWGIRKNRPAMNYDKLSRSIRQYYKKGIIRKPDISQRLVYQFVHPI
To be noted: protein: recombinant; tags: N-terminal GST; dsDNA, one strand shown. The method, boiled down:
as §1

The next assay concerns the target T10, ETV7 (Homo sapiens, UniProt Q9Y603 1-341).
T10 sequence: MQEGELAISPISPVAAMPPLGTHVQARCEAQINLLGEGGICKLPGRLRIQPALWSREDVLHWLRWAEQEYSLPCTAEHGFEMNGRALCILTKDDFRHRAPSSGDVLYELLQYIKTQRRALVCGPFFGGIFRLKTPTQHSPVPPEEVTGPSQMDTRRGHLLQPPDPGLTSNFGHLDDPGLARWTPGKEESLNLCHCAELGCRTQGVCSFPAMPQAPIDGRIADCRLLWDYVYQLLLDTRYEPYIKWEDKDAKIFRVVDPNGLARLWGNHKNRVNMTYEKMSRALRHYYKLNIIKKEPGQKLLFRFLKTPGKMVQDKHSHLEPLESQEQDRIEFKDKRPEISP
The following applies: protein: recombinant; tags: N-terminal GST; dsDNA, one strand shown. The method, boiled down:
as §1

The next assay concerns the target T11, ELF5 (Homo sapiens, UniProt Q9UKW6-2 1-255).
T11 sequence: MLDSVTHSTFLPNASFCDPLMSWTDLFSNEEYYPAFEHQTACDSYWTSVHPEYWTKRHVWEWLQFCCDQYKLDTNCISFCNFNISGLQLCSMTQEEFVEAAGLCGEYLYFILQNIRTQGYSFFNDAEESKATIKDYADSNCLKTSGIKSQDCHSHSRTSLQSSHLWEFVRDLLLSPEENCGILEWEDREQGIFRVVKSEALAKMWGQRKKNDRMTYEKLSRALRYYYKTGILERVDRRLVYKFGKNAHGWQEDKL
The following applies: protein: recombinant; tags: N-terminal GST; dsDNA, one strand shown. The method, boiled down:
as §1

For a further assay, the target named is T12, ETV3 (Homo sapiens, UniProt P41162-2 1-143).
T12 sequence: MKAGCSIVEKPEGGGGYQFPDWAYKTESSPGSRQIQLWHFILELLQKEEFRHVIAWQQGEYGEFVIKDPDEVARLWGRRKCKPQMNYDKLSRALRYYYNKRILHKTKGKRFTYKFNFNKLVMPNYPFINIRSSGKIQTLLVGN
The following applies: protein: recombinant; tags: N-terminal GST; dsDNA, one strand shown. The method, boiled down:
as §1

A further assay concerns the target ETV6 (Homo sapiens, UniProt P41212 1-452). The following applies: protein: recombinant; tags: N-terminal GST; dsDNA, one strand shown. The method, boiled down: as §1

ETV6, sequence (P41212 whole entry): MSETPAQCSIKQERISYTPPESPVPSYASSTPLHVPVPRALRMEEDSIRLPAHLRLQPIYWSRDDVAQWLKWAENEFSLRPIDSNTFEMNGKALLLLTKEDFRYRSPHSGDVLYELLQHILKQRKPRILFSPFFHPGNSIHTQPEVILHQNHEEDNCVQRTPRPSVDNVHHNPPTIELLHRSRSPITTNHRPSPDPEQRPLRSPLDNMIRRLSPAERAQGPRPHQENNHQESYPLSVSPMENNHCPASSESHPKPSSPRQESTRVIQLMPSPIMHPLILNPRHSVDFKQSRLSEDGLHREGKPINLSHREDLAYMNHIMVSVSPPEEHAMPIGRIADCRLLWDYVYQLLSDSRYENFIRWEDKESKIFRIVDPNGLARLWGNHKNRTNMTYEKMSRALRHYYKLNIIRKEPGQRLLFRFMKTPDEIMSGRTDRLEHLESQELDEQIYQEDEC
ETV5, sequence (P41161 whole entry): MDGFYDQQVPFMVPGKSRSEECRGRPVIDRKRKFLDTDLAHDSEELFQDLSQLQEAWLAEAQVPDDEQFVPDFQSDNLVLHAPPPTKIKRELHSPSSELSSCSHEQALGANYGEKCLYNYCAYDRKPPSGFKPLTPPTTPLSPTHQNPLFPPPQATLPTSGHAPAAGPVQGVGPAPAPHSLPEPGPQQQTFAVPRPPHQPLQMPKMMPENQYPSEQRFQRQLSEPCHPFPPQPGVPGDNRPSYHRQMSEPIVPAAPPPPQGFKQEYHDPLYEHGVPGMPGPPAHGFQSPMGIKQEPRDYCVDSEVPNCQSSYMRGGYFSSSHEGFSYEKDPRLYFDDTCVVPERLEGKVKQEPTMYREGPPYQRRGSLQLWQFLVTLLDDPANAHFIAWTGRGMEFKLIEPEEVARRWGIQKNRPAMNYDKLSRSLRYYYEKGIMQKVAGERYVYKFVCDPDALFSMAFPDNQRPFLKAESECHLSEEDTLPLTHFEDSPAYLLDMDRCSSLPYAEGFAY
CRX, sequence (O43186 whole entry): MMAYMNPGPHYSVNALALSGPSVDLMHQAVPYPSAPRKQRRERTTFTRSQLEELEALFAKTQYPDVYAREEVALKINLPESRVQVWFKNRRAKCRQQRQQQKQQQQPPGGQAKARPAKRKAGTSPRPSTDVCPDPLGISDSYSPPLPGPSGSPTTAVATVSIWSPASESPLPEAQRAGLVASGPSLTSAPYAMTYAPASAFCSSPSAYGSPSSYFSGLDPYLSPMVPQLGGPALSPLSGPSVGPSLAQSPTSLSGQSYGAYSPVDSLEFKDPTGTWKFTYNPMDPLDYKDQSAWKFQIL
HSF1, sequence (Q00613 whole entry): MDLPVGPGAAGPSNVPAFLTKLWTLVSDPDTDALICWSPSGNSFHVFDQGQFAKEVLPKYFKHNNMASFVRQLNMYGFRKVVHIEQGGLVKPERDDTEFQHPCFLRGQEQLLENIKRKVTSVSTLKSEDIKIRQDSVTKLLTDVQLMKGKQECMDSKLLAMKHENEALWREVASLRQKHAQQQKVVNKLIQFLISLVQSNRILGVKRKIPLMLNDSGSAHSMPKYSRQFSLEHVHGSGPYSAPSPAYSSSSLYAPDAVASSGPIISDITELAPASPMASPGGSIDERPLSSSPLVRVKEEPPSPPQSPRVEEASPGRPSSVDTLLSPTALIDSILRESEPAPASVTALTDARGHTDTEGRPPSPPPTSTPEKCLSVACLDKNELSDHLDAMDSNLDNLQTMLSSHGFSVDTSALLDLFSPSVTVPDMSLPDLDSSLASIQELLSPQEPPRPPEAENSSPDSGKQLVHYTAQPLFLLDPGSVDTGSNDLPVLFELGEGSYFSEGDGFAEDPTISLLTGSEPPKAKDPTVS

ACCGAC: the binding signal with FEV was 1.36 fold enrichment (6-mer frequency, TF over GST control); in the assay with ETV5, 1.31 fold enrichment (6-mer frequency, TF over GST control); in the assay with HSF1, 1.05 fold enrichment (6-mer frequency, TF over GST control); with SPIC it was 1.37 fold enrichment (6-mer frequency, TF over GST control); with ELF4, 1.31 fold enrichment (6-mer frequency, TF over GST control); in the assay with ELK4, 1.24 fold enrichment (6-mer frequency, TF over GST control). Moreover, the binding signal with ETV2 is 1.36 fold enrichment (6-mer frequency, TF over GST control); in the assay with ELF3, 1.17 fold enrichment (6-mer frequency, TF over GST control); with CRX, 1.05 fold enrichment (6-mer frequency, TF over GST control); in the assay with ETV1, 1.37 fold enrichment (6-mer frequency, TF over GST control); with ERF, 1.29 fold enrichment (6-mer frequency, TF over GST control); with ETV3L, 1.44 fold enrichment (6-mer frequency, TF over GST control). Also, the binding signal in the assay with ETS2 is 1.38 fold enrichment (6-mer frequency, TF over GST control); with SPDEF it was 1.37 fold enrichment (6-mer frequency, TF over GST control); with ETV7 it was 1.25 fold enrichment (6-mer frequency, TF over GST control); in the assay with ELF5, 1.25 fold enrichment (6-mer frequency, TF over GST control); with ETV3 it was 1.27 fold enrichment (6-mer frequency, TF over GST control); with ETV6 it was 1.41 fold enrichment (6-mer frequency, TF over GST control).
